Source: the supplement of paper PMC11001985

Compound: C#CCNC(=O)CCSSCCC(=O)NCCc1ccc(C=O)c(C=O)c1
Assay: lysine labeling ratio R10:1 (500 µM / 50 µM probe), SILAC-ABPP in living cells; higher = lower intrinsic lysine reactivity toward the probe, active = 2 or less
Conditions: HeLa; probe concentrations 500 vs 50 µM
How it was run: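 An alkyne-tagged lysine probe with a disulfide linker labelled living HeLa cells in PBS at room temperature at either 50 µM or 500 µM, using SILAC light and heavy cells in forward and reverse label swaps. Lysates were mixed, clicked to biotin-azide, trypsin-digested, enriched on neutravidin, DTT-released, alkylated and measured by LC-MS/MS on a TIMS-TOF Pro. Each lysine's R is the filtered median high-probe/low-probe MS1 peptide ratio, combined as the median over forward and reverse replicates, with 20 as the upper limit.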

UniProt Q13813, sequence (Q13813 whole entry): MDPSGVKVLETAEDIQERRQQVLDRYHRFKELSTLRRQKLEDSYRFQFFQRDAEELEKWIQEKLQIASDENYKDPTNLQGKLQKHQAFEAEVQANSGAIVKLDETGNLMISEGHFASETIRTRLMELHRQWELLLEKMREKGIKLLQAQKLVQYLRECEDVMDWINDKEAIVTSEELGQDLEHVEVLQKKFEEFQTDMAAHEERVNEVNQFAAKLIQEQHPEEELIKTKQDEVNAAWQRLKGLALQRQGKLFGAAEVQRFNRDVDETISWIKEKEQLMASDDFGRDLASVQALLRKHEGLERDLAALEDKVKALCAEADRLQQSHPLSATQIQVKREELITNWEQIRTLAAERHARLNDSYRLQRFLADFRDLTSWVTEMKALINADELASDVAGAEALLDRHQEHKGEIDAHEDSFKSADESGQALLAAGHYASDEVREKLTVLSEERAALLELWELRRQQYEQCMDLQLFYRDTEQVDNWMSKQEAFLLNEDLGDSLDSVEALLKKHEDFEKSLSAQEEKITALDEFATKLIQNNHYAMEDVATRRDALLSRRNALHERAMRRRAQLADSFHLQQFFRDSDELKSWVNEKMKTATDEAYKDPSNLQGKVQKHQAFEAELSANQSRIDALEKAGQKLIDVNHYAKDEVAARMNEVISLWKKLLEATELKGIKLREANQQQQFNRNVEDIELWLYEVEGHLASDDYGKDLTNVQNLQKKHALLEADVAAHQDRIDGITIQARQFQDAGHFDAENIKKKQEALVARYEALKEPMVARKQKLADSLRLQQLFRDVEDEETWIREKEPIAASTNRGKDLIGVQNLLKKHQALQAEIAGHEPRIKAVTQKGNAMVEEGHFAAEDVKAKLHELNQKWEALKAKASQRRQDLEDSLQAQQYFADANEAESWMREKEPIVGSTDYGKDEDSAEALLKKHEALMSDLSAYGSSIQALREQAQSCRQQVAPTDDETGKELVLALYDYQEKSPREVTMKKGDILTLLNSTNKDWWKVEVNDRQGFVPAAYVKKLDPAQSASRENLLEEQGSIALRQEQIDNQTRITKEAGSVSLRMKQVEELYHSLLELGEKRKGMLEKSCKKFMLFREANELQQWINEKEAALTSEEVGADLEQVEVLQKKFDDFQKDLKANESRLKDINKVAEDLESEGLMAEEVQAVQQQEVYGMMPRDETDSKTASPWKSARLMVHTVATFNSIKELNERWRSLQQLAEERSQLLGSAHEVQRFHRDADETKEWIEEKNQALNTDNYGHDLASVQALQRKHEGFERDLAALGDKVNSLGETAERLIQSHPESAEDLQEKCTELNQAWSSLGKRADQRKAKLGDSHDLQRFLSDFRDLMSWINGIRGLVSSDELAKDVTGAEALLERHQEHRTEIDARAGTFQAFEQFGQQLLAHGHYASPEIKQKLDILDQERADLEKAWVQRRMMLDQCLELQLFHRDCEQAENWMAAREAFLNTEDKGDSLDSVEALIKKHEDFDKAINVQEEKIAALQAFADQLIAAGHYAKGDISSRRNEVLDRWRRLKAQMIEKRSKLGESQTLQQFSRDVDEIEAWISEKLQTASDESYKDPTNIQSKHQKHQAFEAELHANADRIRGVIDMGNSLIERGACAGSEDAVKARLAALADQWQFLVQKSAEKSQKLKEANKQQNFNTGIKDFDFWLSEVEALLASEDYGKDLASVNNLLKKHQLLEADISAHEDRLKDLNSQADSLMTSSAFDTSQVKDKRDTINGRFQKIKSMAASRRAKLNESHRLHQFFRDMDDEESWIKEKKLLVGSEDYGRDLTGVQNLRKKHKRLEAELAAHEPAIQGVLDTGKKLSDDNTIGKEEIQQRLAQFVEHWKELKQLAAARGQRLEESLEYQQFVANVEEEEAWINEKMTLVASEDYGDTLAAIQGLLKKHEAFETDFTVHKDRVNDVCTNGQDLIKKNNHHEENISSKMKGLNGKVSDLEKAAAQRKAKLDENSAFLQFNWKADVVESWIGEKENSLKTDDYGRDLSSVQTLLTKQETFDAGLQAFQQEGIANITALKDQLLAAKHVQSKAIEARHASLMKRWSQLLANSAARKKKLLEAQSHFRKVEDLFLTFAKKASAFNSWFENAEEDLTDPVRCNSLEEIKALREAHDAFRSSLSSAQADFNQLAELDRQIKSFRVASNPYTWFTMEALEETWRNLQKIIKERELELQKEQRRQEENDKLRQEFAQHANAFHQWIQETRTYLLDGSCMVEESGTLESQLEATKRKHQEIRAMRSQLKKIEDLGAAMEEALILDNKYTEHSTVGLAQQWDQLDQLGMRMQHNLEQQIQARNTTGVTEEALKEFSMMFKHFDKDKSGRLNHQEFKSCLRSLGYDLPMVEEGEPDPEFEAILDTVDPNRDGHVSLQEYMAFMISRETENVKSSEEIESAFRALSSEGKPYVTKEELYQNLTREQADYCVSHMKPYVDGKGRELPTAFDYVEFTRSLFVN
UniProt P17301, sequence (P17301 whole entry): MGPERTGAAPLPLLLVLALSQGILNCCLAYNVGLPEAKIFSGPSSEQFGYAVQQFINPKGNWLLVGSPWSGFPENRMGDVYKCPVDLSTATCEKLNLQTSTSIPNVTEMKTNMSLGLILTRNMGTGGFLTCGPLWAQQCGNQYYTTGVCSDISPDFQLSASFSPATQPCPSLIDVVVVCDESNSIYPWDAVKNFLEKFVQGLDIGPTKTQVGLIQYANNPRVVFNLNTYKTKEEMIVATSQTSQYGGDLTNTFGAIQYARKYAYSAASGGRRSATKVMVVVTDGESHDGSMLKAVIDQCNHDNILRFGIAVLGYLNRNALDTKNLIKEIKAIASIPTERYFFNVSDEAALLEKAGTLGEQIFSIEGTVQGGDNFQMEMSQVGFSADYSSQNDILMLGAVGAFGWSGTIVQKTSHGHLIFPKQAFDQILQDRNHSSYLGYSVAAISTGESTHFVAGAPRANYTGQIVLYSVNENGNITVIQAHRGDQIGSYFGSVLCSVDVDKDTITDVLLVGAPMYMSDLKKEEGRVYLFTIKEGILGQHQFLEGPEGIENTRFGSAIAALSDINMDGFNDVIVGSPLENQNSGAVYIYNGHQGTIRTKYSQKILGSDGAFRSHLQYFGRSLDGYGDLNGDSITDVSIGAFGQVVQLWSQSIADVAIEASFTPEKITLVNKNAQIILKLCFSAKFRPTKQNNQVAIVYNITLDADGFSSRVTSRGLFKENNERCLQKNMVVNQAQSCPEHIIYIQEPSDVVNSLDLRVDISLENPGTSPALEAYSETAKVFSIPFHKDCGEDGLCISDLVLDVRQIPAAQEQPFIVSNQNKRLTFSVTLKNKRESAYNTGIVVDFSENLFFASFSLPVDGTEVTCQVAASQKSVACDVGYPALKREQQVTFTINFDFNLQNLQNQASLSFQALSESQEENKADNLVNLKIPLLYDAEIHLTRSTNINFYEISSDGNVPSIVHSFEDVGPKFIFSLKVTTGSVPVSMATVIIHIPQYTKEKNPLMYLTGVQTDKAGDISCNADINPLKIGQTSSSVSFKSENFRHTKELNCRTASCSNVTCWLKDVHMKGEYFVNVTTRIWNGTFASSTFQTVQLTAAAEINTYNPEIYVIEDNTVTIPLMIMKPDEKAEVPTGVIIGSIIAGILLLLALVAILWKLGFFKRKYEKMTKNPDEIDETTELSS
UniProt P14618, sequence (P14618 whole entry, looked up): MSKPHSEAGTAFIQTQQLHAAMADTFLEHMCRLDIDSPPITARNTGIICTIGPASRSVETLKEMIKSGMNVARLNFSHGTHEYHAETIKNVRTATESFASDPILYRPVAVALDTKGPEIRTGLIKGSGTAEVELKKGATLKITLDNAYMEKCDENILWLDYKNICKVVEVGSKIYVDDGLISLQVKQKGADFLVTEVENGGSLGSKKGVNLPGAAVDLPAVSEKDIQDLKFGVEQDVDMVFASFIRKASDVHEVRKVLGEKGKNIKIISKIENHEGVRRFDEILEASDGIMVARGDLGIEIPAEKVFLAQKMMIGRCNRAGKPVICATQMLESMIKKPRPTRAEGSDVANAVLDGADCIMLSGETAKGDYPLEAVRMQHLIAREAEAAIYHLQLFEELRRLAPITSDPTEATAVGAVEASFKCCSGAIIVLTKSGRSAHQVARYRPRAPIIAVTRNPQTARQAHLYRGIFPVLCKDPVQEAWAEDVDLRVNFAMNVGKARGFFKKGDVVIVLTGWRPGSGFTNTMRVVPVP
UniProt Q99623, sequence (Q99623 whole entry): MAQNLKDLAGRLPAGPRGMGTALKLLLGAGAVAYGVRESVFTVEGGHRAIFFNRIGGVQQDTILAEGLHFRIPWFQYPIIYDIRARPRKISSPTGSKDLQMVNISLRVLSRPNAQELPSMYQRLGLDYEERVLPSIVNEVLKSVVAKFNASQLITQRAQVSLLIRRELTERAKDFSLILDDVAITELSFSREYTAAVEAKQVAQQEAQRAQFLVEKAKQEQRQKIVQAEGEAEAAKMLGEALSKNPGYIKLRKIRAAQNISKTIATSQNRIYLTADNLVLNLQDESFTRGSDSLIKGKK
UniProt P34741, sequence (P34741 whole entry): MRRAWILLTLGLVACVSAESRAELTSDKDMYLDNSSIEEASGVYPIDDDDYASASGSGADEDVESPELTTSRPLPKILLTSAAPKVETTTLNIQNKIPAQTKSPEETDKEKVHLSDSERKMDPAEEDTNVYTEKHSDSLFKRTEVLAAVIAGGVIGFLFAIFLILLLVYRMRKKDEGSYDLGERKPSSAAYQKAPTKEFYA
UniProt Q8WXX5, sequence (Q8WXX5 whole entry): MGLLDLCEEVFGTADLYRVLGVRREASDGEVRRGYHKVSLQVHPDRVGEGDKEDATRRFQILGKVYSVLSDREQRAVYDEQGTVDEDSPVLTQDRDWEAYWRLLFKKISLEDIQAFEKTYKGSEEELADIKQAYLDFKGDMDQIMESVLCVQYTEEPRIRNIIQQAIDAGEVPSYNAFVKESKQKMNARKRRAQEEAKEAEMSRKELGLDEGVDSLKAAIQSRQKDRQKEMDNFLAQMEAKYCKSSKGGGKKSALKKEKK

Lysine labeling ratio R10:1, inactive:
SDC2 (lysine site: K134) (UniProt P34741) 3.52
SPTAN1 (lysine site: K2078) (UniProt Q13813) 4.25
UniProt Q99623 (lysine site: K200) 2.34
SLC3A2 (lysine site: K298) (UniProt P08195) 6.33
NOTCH2 (lysine site: K1350) (UniProt Q04721) 2.12
UniProt Q15149 (lysine site: K1552) 2.31
SLC12A7 (lysine site: K393) (UniProt Q9Y666) 3.46
PLOD2 (lysine site: K412) (UniProt O00469) 7.56
UniProt P14618 (lysine site: K367) 3.33
FLNA (lysine site: K338) (UniProt P21333) 3.9
SPTAN1 (lysine site: K1141) (UniProt Q13813) 17.4
DNAJC9 (lysine site: K198) (UniProt Q8WXX5) 2.94
ITGA2 (lysine site: K1038) (UniProt P17301) 2.81
FAT4 (lysine site: K2215) (UniProt Q6V0I7) 3.48

Lysine labeling ratio R10:1, active:
CYR61 (lysine site: K378) (UniProt O00622) 1.08
LAMB1 (lysine site: K184) (UniProt P07942) 1.21
FRAS1 (lysine site: K2396) (UniProt Q86XX4) 1.59
